Screening results: PubChem BioAssay, several laboratories
This is a sample that favours compounds with a hit; in the whole collection about 3.5% have one here.
GDH-TPI counter-1: GDH-TPI coupled enzyme inhibition counter-screen | 1.2% of 360,000 active | GDH-TPI coupled enzyme counterscreen, NADH absorbance | inhibition, % at 4.8 µM; in the data active = inhibition above about 30%;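 also: 0% = DMSO wells and 100% = wells lacking the enzyme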
FBA Mtb inh: Mtb fructose-bisphosphate aldolase inhibition; AID 588726; purified M. tuberculosis FBA, fluorescence read-out; inhibition, % at 1 µM; P9WQA3; 2.3% of 360,000 active;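 also: 0% = vehicle and 100% = reference inhibitor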
UGM FP inh: inhibitors of M. tuberculosis UDP-galactopyranose mutase | P9WIQ1 | purified UGM, fluorescence polarization probe displacement | inhibition, % at 10 µM | 0.06% of 320,000 active; in the data active = inhibition above about 10%, passing the limit was not always enough; inconclusive = no clear call, values can overlap the other calls
Mtb betalactam: beta-lactam sensitization of Mtb H37Rv. M. tuberculosis H37Rv growth with meropenem, percent inhibition. inhibition, % at 25 µM. 0.27% of 330,000 active; call rule not given here;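 also: growth measured after seven days incubation then overnight dye step; 0% = bacteria only wells and 100% = bacteria with antibiotic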
Rv3671c protease: inhibits the M. tuberculosis serine protease Rv3671c | inhibition, % at 5.96 µM | AID 2606 | 0.048% of 320,000 active | P9WHR9; in the data active = inhibition above about 38%;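 also: extracellular domain of Rv3671c used as enzyme; 0% = enzyme with DMSO and 100% = no enzyme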
Target sequence (P9WHR9 whole entry, looked up, the tested form may be a part): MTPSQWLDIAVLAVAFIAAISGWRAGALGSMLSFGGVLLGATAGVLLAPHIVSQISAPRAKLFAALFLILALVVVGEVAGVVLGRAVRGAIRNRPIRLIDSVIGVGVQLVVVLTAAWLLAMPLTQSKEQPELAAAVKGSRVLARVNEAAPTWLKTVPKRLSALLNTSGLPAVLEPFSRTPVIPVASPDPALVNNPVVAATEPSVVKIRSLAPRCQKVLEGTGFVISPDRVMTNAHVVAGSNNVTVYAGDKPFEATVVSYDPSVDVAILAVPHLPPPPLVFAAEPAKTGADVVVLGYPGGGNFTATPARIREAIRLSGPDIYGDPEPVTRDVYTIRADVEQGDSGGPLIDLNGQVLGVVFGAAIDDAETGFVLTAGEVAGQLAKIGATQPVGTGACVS
Mtb FBA confirm: Mtb FBA inhibition, confirmed. shares compounds with FBA Mtb inh. purified M. tuberculosis FBA, fluorescence read-out. inhibition, % at 1 µM. 78% of 5,600 active. AID 651616;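 also: 0% = vehicle wells and 100% = reference inhibitor wells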
GDH-TPI counter-2: GDH-TPI inhibition counter-screen for FBA inhibitors; shares compounds with FBA Mtb inh; GDH-TPI coupled enzyme counterscreen, fluorescence; inhibition, % at 1 µM; 81% of 5,600 active; in the data active = inhibition above about 10%
* = called active by the depositor. Rule as the data show it, unless noted: active = inhibition above about 27%; inactive = the rest.

Results for CC1CCCCN1Cc1c(O)ccc2c(=O)c(-c3ccc(Cl)cc3)coc12 (stereo not drawn) ?
GDH-TPI counter-1: 9; FBA Mtb inh: 52*; UGM FP inh: 0; Mtb betalactam: -3; Rv3671c protease: 5; Mtb FBA confirm: 123*; GDH-TPI counter-2: 103*

What do the screens show for `COc1ccccc1C1C2=C(CCCC2=O)N(CC(=O)O)C2=C1C(=O)CCC2`?
GDH-TPI counter-1: 5; FBA Mtb inh: 40*; UGM FP inh: 4; Mtb betalactam: 8; Rv3671c protease: 3; Mtb FBA confirm: -2; GDH-TPI counter-2: -2

Results for CCNc1ccccc1C(=O)O ?
GDH-TPI counter-1: 3; FBA Mtb inh: 78*; UGM FP inh: 1; Mtb betalactam: -2; Rv3671c protease: -5; Mtb FBA confirm: -5; GDH-TPI counter-2: -7

Results for CCC(CC)c1nnc(NC(=O)C2CC(=O)N(C3CCCC3)C2)s1 (stereo not drawn) ?
GDH-TPI counter-1: 8; FBA Mtb inh: 2; UGM FP inh: -1; Mtb betalactam: 2; Rv3671c protease: -2

What do the screens show for `CN(C)CCCO[C@@H]1[C@H]2OC(C)(C)O[C@H]2O[C@@H]1[C@H](O)CO`?
GDH-TPI counter-1: 4; FBA Mtb inh: 3; UGM FP inh: 1; Mtb betalactam: 3; Rv3671c protease: -1

What do the screens show for `CC1=CC(c2ccccc2)n2nc(N)nc2N1` (stereo not drawn)?
GDH-TPI counter-1: 6; FBA Mtb inh: 53*; UGM FP inh: 1; Mtb betalactam: -7; Rv3671c protease: -6; Mtb FBA confirm: 40*; GDH-TPI counter-2: 37*

What do the screens show for `COc1ccc(-c2cc(C(=O)N3CCCC(C(F)(F)F)C3)c3ccccc3n2)cc1` (stereo not drawn)?
GDH-TPI counter-1: 19; FBA Mtb inh: 96*; UGM FP inh: 0; Mtb betalactam: 5; Rv3671c protease: 4; Mtb FBA confirm: -1; GDH-TPI counter-2: -4

What do the screens show for `COc1cc(-c2ccc3c(=O)c4ccccc4n(C)c3c2)cc(OC)c1OC`?
GDH-TPI counter-1: 2; FBA Mtb inh: 20; UGM FP inh: 1; Mtb betalactam: 5; Rv3671c protease: -23

Results for CC(C)C(c1nnnn1Cc1ccc(F)cc1)N1CCN(c2ccc(O)cc2)CC1 (stereo not drawn) ?
GDH-TPI counter-1: 1; FBA Mtb inh: 2; UGM FP inh: -2; Mtb betalactam: -9; Rv3671c protease: 0

Results for Cc1nnc(NC(=O)c2sc3nc(-c4cccs4)cc(C(F)(F)F)c3c2N)s1 ?
GDH-TPI counter-1: 43*; FBA Mtb inh: 33*; UGM FP inh: 2; Mtb betalactam: inconclusive; Rv3671c protease: -2; Mtb FBA confirm: 5; GDH-TPI counter-2: 2

Results for O=C1OCc2nc3cc4c(cc3c(-c3ccc(F)cc3)c21)OCO4 ?
GDH-TPI counter-1: 13; FBA Mtb inh: 73*; UGM FP inh: -2; Mtb betalactam: 8; Rv3671c protease: -3; Mtb FBA confirm: 101*; GDH-TPI counter-2: 86*

Results for COc1ccnc(-n2cccc2/C=N/O)c1C#N ?
GDH-TPI counter-1: -4; FBA Mtb inh: 0; UGM FP inh: 0; Mtb betalactam: -3; Rv3671c protease: -4

How did CCN1CCN(c2cc3c(nn2)Oc2ccccc2N3C)CC1 do in these assays?
GDH-TPI counter-1: 8; FBA Mtb inh: 73*; UGM FP inh: -2; Mtb betalactam: 2; Rv3671c protease: -4; Mtb FBA confirm: 5; GDH-TPI counter-2: -5

What do the screens show for `Cc1cccc(NC(=O)COC(=O)CSc2ccccc2)c1C`?
GDH-TPI counter-1: 0; FBA Mtb inh: 3; UGM FP inh: -4; Mtb betalactam: -3; Rv3671c protease: -7

What do the screens show for `O=C(OCC(=O)N1CCC(Cc2ccccc2)CC1)c1ccccc1NCCO`?
GDH-TPI counter-1: 7; FBA Mtb inh: 80*; UGM FP inh: 1; Mtb betalactam: 3; Rv3671c protease: 7; Mtb FBA confirm: 47*; GDH-TPI counter-2: 29*

Results for Cc1onc(-c2c(F)cccc2Cl)c1C(=O)NC(C)c1ccccc1 (stereo not drawn) ?
GDH-TPI counter-1: 0; FBA Mtb inh: 1; UGM FP inh: 0; Mtb betalactam: 2; Rv3671c protease: 6

Results for Cn1cncc1C#Cc1ccc2cc(CCO)oc(=O)c2c1 ?
GDH-TPI counter-1: 17; FBA Mtb inh: 34*; UGM FP inh: 0; Mtb betalactam: 0; Rv3671c protease: 12; Mtb FBA confirm: active; GDH-TPI counter-2: active

Results for O=C(CCN1C(=O)c2ccccc2C1=O)NCc1ccc(F)cc1 ?
GDH-TPI counter-1: 1; FBA Mtb inh: 2; UGM FP inh: 2; Mtb betalactam: 0; Rv3671c protease: 2
